Compounds with a hit are over-represented: about 1.2% of the library has one in this group of screens.
IDH1 R132H inh = inhibitors of human mutant IDH1 R132H. O75874. IDH1-R132H enzyme, NADPH consumption, diaphorase/resazurin fluorescence. Potency, µM (highest dose often 76.6 µM), for the others: at the top dose activity change, negative = inhibition, actives largely listed as inhibitors. actives 0.093% (n = 390,000). AID 602179; also: potency is read from the fitted curve at half-maximal effect; % is scaled to controls: 0 for no effect and ±100 for the full control effect; nearly all actives have a fitted effect of over 65% in size
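IDH1-R132H (0.5 ug/mL dispensed) in pH 7.5 Tris buffer was preincubated 30 min with compound, then given a substrate mix of 0.016 mM NADPH and 2 mM alpha-KG for 80 min at room temperature; remaining NADPH was read by diaphorase/resazurin fluorescence.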
hERG WT inh = blocks the wildtype human KCNH2 potassium channel; activity change, % at 1.84 µM; Q12809; U2OS, BacMam KCNH2, thallium flux FluxOr; stronger effect = lower value; actives 0.37% (n = 340,000); AID 720551;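 active = maximum activity change below -70%; inconclusive = maximum activity change between -70% and -50%; inactive = maximum activity change above -50%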; also: % is scaled to controls: 0 for no effect and ±100 for the full control effect
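U2OS cells transduced with wild-type KCNH2 virus are loaded with FluxOr dye for 45 min, and thallium flux is measured in kinetic reads before and after stimulation buffer. Rate constants are normalized to DMSO controls.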
Anesthetic bind = candidate novel general anesthetic via apoferritin binding; Potency, µM (top dose mostly 77.5 µM), without a hit: top-dose activity change, negative = displacement, usual class: inhibitors; AID 485281; apoferritin/1-aminoanthracene competitive binding, fluorescence; P02791; actives 0.074% (n = 350,000); also: potency is read from the fitted curve at half-maximal effect; % is scaled to controls: 0 for no effect and ±100 for the full control effect; nearly all actives have a fitted effect of over 20% in size
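Read-out: endpoint 1-AMA fluorescence, excitation 380 nm and emission 535 nm, after compounds sit 10 min at room temperature with 10 uM horse-spleen apoferritin in 50% saturated 1-AMA/PBS. Values come from four-parameter Hill fits.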
ASM inhibitor = blocks human secretory acid sphingomyelinase. P17405. placental ASM, HMU-PC fluorogenic substrate, 60 min. Potency, µM (series often up to 57.5 µM), for inactives: at the highest dose activity change, negative = inhibition, usual class: inhibitors. actives 0.006% (n = 340,000). AID 504937; also: potency is read from the fitted curve at half-maximal effect
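Fluorogenic HMU-PC substrate (9 uM final) is turned over by placental ASM in 60 min at 37 C after a 10 min compound preincubation. Reaction ended by alkaline stop (pH 10), with fluorescence read at 386/447 nm.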
KCNH2 3.1 inh = KCNH2 3.1 (human) potassium channel inhibition; activity change, % (tested at about 1.8 µM); actives 0.95% (n = 340,000); U2OS KCNH2 3.1, thallium flux FluxOr; stronger effect = lower value;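 active = maximum activity change below -70%; inconclusive = maximum activity change from -70% to -50%; inactive = maximum activity change above -50%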;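 also: thallium influx rate constant from kinetic fluorescence after stimulation buffer; % is scaled to controls: 0 for no effect and ±100 for the full control effect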
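Channel expression came from 3.1 mutant virus (1.77 x 10^8 /mL) applied to suspended U2OS cells for 4 h. Flux was tracked with FluxOr dye plus Red40 quencher, and kinetic rate constants normalized to controls.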
* = called active by the depositor; ? = inconclusive; · = no result shown; [ ] = remark or other dose. Unless noted, calls follow the shape of the dose curve; as a rule, active = well fitted inhibition curve with a large enough effect; inconclusive = small, poorly fitted or top-dose-only effect; inactive = no such curve, though single readings can be large or run the other way.

SMILES	IDH1 R132H inh	hERG WT inh	Anesthetic bind	ASM inhibitor	KCNH2 3.1 inh
COc1cc(C=C2C(=O)NC(=O)NC2=O)ccc1OCc1ccc([N+](=O)[O-])cc1	9.9%	12.2	?	-5.8%	11.2
CCOC(=O)CCN(SN(C)C(=O)Oc1cccc2c1OC(C)(C)C2)C(C)C	·	·	-9.1%	·	·
Cc1ccc(NC(=O)Nc2cc3c(cc2N2CCCCC2)n(C)c(=O)n3C)cc1Cl	28.2µM*	·	-5.9%	·	·
Cc1nc2cc(C(F)(F)F)ccc2n1C1CCN(Cc2nnnn2CCc2ccccc2)CC1	-23.9%	-6.7	2.5%	-4.6%	-80.6*
CCCC[C@@H](C)[C@@H](OC(=O)C[C@@H](CC(=O)O)C(=O)O)[C@H](C[C@@H](C)CCCCCC[C@@H](O)C[C@H](O)[C@H](C)N)OC(=O)C[C@@H](CC(=O)O)C(=O)O	·	·	-10.1%	·	·
COc1ccc(-n2c(/C=C/c3ccc(O)cc3)nc3ccccc3c2=O)cc1	-4.9%	-92.5*	18.4%	4.2%	-21.7
COC(=O)[C@H]1[C@@H](c2ccccc2)[C@@]2(c3ccccc3)Oc3ccccc3[C@@]1(O)[C@@H]2O	·	·	-6.9%[15.3 µM]	·	·
Cc1ccc(S(=O)(=O)N2CC2(C)CCl)cc1 (stereo not drawn)	0.2%	-4.4	-10.8%	4.7%	-1.7
O=C(CNC(=O)c1ccccc1)Nc1ccc(Br)cc1C(=O)c1ccccc1	0.3%	-8.6	-10.0%	-9.4%	11.9
OC(COCc1ccc(Cl)cc1)CN1CC=C(c2ccccc2)CC1 (stereo not drawn)	0.5%	?	?	-3.0%	-112.3*
CCOC(=O)c1ccc(N2C(=O)CC(N3CC=C(c4ccc(F)cc4)CC3)C2=O)cc1 (stereo not drawn)	7.8%	-3.1	-9.3%	-0.9%	12.5
CC1=C2C(=O)C3C(CC=C4C[C@@H](O)CC[C@@]43C)[C@@H]2CC[C@]12O[C@@H]1C[C@H](C)CN[C@H]1C2C (stereo partly drawn)	·	·	-9.3%	·	·
CCN1/C(=C\C=C\C2=[N+](CC)c3ccccc3C2(C)C)C(C)(C)c2ccccc21	35.5µM*	-208.0*	28.2µM*	-18.9%	?
COC(=O)C1=C(c2ccc(C(C)=O)cc2)C[C@@H]2CC[C@H]1N2C(=O)N1CCC(O)(c2ccc(Cl)cc2)CC1	-11.6%	-114.9*	·	-9.5%	-87.9*
Cc1nc2cc(F)ccc2n1C1CCN(Cc2nnnn2CCc2ccccc2)CC1	2.5%	41.6	?	0.6%	-29.3
CCOC(=O)c1c(NC(=O)c2c(N)n(CCCOC)c3nc4ccccc4nc23)sc2c1CCCC2	2.7%	3.5	9.2%	-6.2%	-71.4*
CCC(Oc1ccc(Cl)cc1)C(=O)OC1CC2CCC(C1)N2C (stereo not drawn)	·	·	-7.5%	·	·
CCOCCCn1c(N)c(C(=O)Nc2sc3c(c2C(=O)OC)CCCC3)c2nc3ccccc3nc21	-0.3%	16.0	-13.4%	-1.2%	1.5
CN1CCN(CC(=O)Nc2ccc(Cl)cc2C(=O)c2ccccc2)CC1	-2.2%	?	-7.1%	-2.0%	-77.6*
C[C@@H]1CC[C@H]2[C@@H](C)C(=O)O[C@@H]3OC4(C)CC[C@@H]1[C@]32OO4	·	·	-22.6%	·	·
O=C(CN1CCCCC1)NCC(=O)Nc1ccc(Br)cc1C(=O)c1ccccc1	19.4%	-35.6	-21.0%	3.2%	-77.9*
OC(CN1CC=C(c2ccccc2)CC1)c1ccccc1 (stereo not drawn)	4.8%	23.3	-13.2%	8.8%	-11.4
CCCCCCN1CCN(c2ccccc2Cl)CC1	5.4%	-5.2	-6.1%	-1.2%	-79.4*
CCCCNC(C)Cc1ccccc1 (stereo not drawn)	4.5%	1.2	·	6.2%	9.4
O=c1c2ccccc2nc(/C=C/c2ccc(O)cc2)n1-c1ccc(O)cc1	?	1.7	56.8%	14.4%	16.9
SMILES	IDH1 R132H inh	hERG WT inh	Anesthetic bind	ASM inhibitor	KCNH2 3.1 inh
O=C(COc1ccccc1)Nc1ccc(Cl)cc1C(=O)c1ccccc1	1.7%	-3.1	-4.2%	-10.9%	-6.3
FC(F)(F)c1ccc2c(c1)nnn2C1CCN(Cc2nnnn2Cc2ccccc2)CC1	1.7%	-28.4	-0.3%	-13.5%	-76.1*
COc1ccc(CC(C)NCCC(c2ccccc2)c2ccccc2)cc1 (stereo not drawn)	0.1%	-95.6*	-21.5%	-2.4%	-100.6*
COc1ccc(NC(=O)CCn2cnc3onc(-c4ccc(F)cc4)c3c2=O)cc1OC	12.9%	·	55.8%	·	·
COc1cc(/C=C(/C)[N+](=O)[O-])ccc1OCc1ccccc1Cl	46.5µM*	2.4	-10.1%	-8.3%	·
NC(=O)c1ccc(OCCC(O)N2CC=C(c3ccc(F)cc3)CC2)cc1 (stereo not drawn)	25.0%	71.9	·	-5.2%	-72.7*
O=C(CCCN1CCC2(CC1)C(=O)NCN2c1ccccc1)c1ccc(F)cc1	10.5%	-38.1	-0.5%	-1.4%	-81.4*
CSCC[C@H](NC(=O)[C@H](Cc1ccccc1)NC(=O)CNC(=O)CNC(=O)[C@@H](N)Cc1ccc(O)cc1)C(=O)O	·	·	2.9%	·	·
COc1ccccc1-n1c(O)c(/C=N/NC(=S)Nc2ccccc2)c(=O)[nH]c1=S	0.9%	-3.2	-11.2%	-2.7%	-93.4*
Cc1ccc(Cn2nnnc2CN2CCC(n3nnc4cc(C)ccc43)CC2)cc1	11.3%	9.9	-5.3%	-12.7%	-16.2
Cc1ccc(Cn2nnnc2CN2CCC(n3nnc4cc(C(F)(F)F)ccc43)CC2)cc1	2.5%	?	7.3%	?	-92.8*
Nc1ncnc2c1ncn2[C@@H]1O[C@H](COP(=O)(O)OP(=O)(O)OP(=O)(O)O)[C@H]2OC3(O[C@H]21)C([N+](=O)[O-])=CC(=[N+]([O-])[O-])C=C3[N+](=O)[O-] (stereo partly drawn)	·	·	-9.4%	·	·
Cc1ccsc1C(=O)C1CCCN(Cc2ccc(-n3cccn3)cc2)C1 (stereo not drawn)	8.8%	38.7	-20.6%	3.3%	-71.8*
Fc1ccc2c(c1)nnn2C1CCN(Cc2nnnn2C2CCCCC2)CC1	3.7%	7.2	-14.0%	3.1%	2.4
CC(=O)OC1CC2C(C)(C)C(O)C=C[C@@]2(C)C2CC[C@]3(C)C(=CC(=O)OC3c3ccoc3)[C@]12C (stereo partly drawn)	·	·	-4.1%	·	·
O=C(CN1CCN(CCO)CC1)Nc1ccc(Cl)cc1C(=O)c1ccccc1	-1.7%	-22.8	-0.3%	-1.1%	-86.8*
C[C@H](NC(=O)[C@@H](N)Cc1ccc(O)cc1)C(=O)N[C@@H](Cc1ccccc1)C(=O)NCC(=O)N[C@@H](Cc1ccc(O)cc1)C(=O)N1CCC[C@H]1C(=O)N[C@@H](CO)C(N)=O	·	·	2.6%	·	·
CCOC(=O)[C@]12Cc3cc(C)ccc3[C@H]1N(Cc1ccccc1)C(=O)c1ccccc12	-16.2%[38.3 µM]	-2.6	·	-7.4%	-72.4*
Cc1ccc(S(=O)(=O)N2CN3CCN(C3)C2)cc1	5.6%	-130.7*	-13.8%	-0.6%	-134.3*

Bioassay records deposited in PubChem BioAssay by National Center for Advancing Translational Sciences (NCATS).
